We go through 39 compounds from PubChem BioAssay AID651610 (Broad Institute, 2012).

The whole screen tested about 360,000 compounds, of which about 3,900 (1.1%) were called active.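 How the source made its calls: active means mean replicate inhibition score of at least 50 and every replicate individually at or above 50; inconclusive means only one of the two criteria met; inactive means mean below 50 and not all replicates reaching 50.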 What follows is part of a selection rich in actives, with near analogues and random picks from the rest.

The assay can be described thus: inhibitors of HIV-1 Env-driven cell-cell fusion, primary screen, HeLa-JRFL effector, CEM21 target cells, luciferase (AID 651610).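 Further: 0% = plate neutral controls and 100% = maraviroc near 300 nM.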 The conditions noted are these: stronger effect = higher value; at 16.7 µM unless noted.
The inhibition is the relative decrease from the control value, in per cent. In the case of `COc1ccc(NC(=O)Nc2ccc3c(c2)CC(=O)N([C@@H](C)CO)C[C@H](C)[C@@H](CN(C)S(=O)(=O)c2cn(C)cn2)O3)cc1`, the inhibition was 13% (inactive).

On to `O=C(C[C@@H]1C[C@H]2c3cc(NC(=O)Nc4ccccc4)ccc3O[C@H]2[C@@H](CO)O1)NC1CCCCC1`, for which the inhibition is 6.41% (inactive).

On to `C[C@@H]1CN([C@H](C)CO)C(=O)Cc2cc(NS(=O)(=O)c3ccc(Cl)cc3)ccc2O[C@H]1CN(C)S(=O)(=O)c1cccs1`, for which the inhibition is -4.91% (inactive).

Consider `O=C(C[C@@H]1C[C@H]2c3cc(NS(=O)(=O)c4ccc(F)cc4)ccc3O[C@H]2[C@@H](CO)O1)NCc1ccccc1F`, for which the inhibition is 56.4% (active).

Turning to `CC(C)NC(=O)Nc1ccc2c(c1)CC(=O)N([C@@H](C)CO)C[C@@H](C)[C@@H](CN(C)S(=O)(=O)c1ccccc1)O2`, the inhibition is 4.16% (inactive).

With `O=C(C[C@@H]1CC[C@@H]2[C@H](COC[C@H](O)CN2Cc2ccc(F)cc2)O1)NCc1ccncn1`, the inhibition is -13.2% (inactive).

As to `CNC[C@H]1Oc2c(NC(=O)C3CC3)cccc2C(=O)N([C@@H](C)CO)C[C@@H]1C`, the inhibition was -1.43% (inactive).

In the case of `C[C@@H]1CCCCO[C@@H](CN(C)S(=O)(=O)c2ccc(F)cc2)[C@@H](C)CN([C@@H](C)CO)C(=O)c2cc(NC(=O)Nc3ccc(F)cc3)ccc2O1`, the inhibition is -9.74% (inactive).

Regarding `CC(C)c1cn(CC[C@@H]2CC[C@@H](NC(=O)C3CC3)[C@H](CO)O2)nn1`, the inhibition is 7.45% (inactive).

`C[C@@H]1CN([C@@H](C)CO)C(=O)c2cc(NC(=O)c3ccncc3)ccc2O[C@@H]1CN(C)Cc1ccncc1`: the inhibition was 85.6% (active).

Regarding `C[C@H]1CCCCO[C@H](CN(C)C(=O)Nc2ccc3c(c2)OCO3)[C@@H](C)CN([C@@H](C)CO)C(=O)c2cc(NC(=O)Nc3ccccc3)ccc2O1`, the inhibition is -15.3% (inactive).

Take `CO[C@@H]1CC[C@@H]2CCOc3ccc(C#N)cc3C(=O)N(C)[C@H](C)C(=O)N(C)C[C@@H]1O2`: the inhibition was 14.7% (inactive).

Take `C[C@H]1CCCCO[C@@H](CN(C)C(=O)c2ccccc2)[C@@H](C)CN([C@@H](C)CO)C(=O)c2cc(NS(=O)(=O)c3ccccc3)ccc2O1`: the inhibition is -27.7% (inactive).

With `C[C@H]1CN([C@@H](C)CO)C(=O)Cc2cc(NC(=O)C3CC3)ccc2O[C@@H]1CN(C)S(=O)(=O)c1cccs1`, the inhibition is -4.09% (inactive).

With `Cc1ccc(-n2c(O)c(C=Nc3ccc(S(=O)(=O)Nc4ncccn4)cc3)c3ccccc3c2=O)cc1C`, the inhibition is 65% [at 12.3 µM] (active).

Consider `COc1ccc2c3c([nH]c2c1)[C@H](CO)N(C(=O)Nc1cccc(F)c1)CC31CCN(S(=O)(=O)c2ccccc2)CC1`, for which the inhibition is 92.2% (active).

In the case of `O=C(CN1CCOCC1)N[C@H]1CC[C@@H](CCNS(=O)(=O)c2ccccc2F)O[C@H]1CO`, the inhibition is 21.8% (inactive).

Turning to `COc1ccc2c3c([nH]c2c1)[C@@H](CO)N(C(C)=O)CC31CN(C(=O)Nc2ccc(F)cc2)C1`, the inhibition was 31% (inactive).

On to `C[C@H](CO)N1C[C@H](C)[C@H](CN(C)C(=O)Nc2ccc(C(F)(F)F)cc2)Oc2ccc(NC(=O)Nc3ccccc3)cc2C1=O`, for which the inhibition was 15.8% (inactive).

In the case of `C[C@@H]1CN([C@@H](C)CO)C(=O)c2cc(-c3cncnc3)cnc2O[C@H]1CN(C)C(=O)c1cccc(F)c1`, the inhibition is -6.88% (inactive).

For `CCCN(C)C[C@H]1OCCCC[C@@H](C)Oc2ccc(NC(=O)Nc3ccc(F)cc3)cc2C(=O)N([C@@H](C)CO)C[C@H]1C`, the inhibition was -12.4% (inactive).

As to `COCc1cn(CC[C@@H]2CC[C@@H](NC(=O)Cc3cccnc3)[C@@H](CO)O2)nn1`, the inhibition was 7.99% (inactive).

Turning to `C[C@H](NC(=O)C[C@@H]1CC[C@H](NC(=O)CN2CCOCC2)[C@H](CO)O1)c1ccccc1`, the inhibition was -13.9% (inactive).

For `Cc1ccc(S(=O)(=O)NCC[C@@H]2CC[C@H](NC(=O)c3ccccn3)[C@H](CO)O2)cc1`, the inhibition was -12.9% (inactive).

On to `C[C@H](CO)N1C[C@H](C)[C@H](CN(C)S(=O)(=O)c2cccs2)Oc2ccc(NS(=O)(=O)c3ccc(Cl)cc3)cc2CC1=O`, for which the inhibition is 55.2% (active).

Turning to `COc1ccccc1NC(=O)N[C@H]1CC[C@@H](CCn2cc(C3(O)CCCC3)nn2)O[C@@H]1CO`, the inhibition is -2.19% (inactive).

As for `CC(C)NC(=O)N(C)C[C@@H]1Oc2ccc(NC(=O)Cn3cnnn3)cc2CC(=O)N([C@H](C)CO)C[C@H]1C`, the inhibition was 13.5% (inactive).

Take `C[C@@H]1CN([C@H](C)CO)C(=O)c2cc(NC(=O)c3ccncc3)ccc2O[C@H]1CN(C)Cc1ccc(Oc2ccccc2)cc1`: the inhibition is -5.1% (inactive).

Regarding `COc1ccc([Si](C)(C)[C@H]2[C@H](CCO)O[C@@]3(C(=O)N(Cc4cccc(N5CCOC5=O)c4)c4ccccc43)[C@@H]2C)cc1`, the inhibition was 61.7% (active).

Regarding `CCC(=O)N1C[C@H](C)[C@@H](OC)CN(C)C(=O)c2cc(NC(=O)c3cnccn3)ccc2OC[C@@H]1C`, the inhibition is -0.896% (inactive).

Turning to `C[C@@H]1CCCCO[C@H](CN(C)Cc2ccc3c(c2)OCO3)[C@@H](C)CN([C@H](C)CO)C(=O)c2cc(N(C)C)ccc2O1`, the inhibition was -11.2% (inactive).

Turning to `C/C=C/c1ccc2c(c1)O[C@H](CN(C)C(=O)C1CCCCC1)[C@@H](C)CN([C@@H](C)CO)S2(=O)=O`, the inhibition was 8.29% (inactive).

`C[C@H](CO)N1C[C@H](C)[C@H](CN(C)Cc2ccc(C(=O)O)cc2)Oc2ccc(NS(=O)(=O)c3cn(C)cn3)cc2CC1=O`: the inhibition is -3.12% (inactive).

As to `CO[C@@H]1CN(C)C(=O)c2cc(NS(=O)(=O)c3cccc(Cl)c3)ccc2OC[C@@H](C)NC[C@@H]1C`, the inhibition was 0.008% (inactive).

Take `COc1ccccc1CNC(=O)C[C@H]1C[C@H]2c3cc(NS(=O)(=O)c4ccc(F)cc4)ccc3O[C@H]2[C@@H](CO)O1`: the inhibition is -11.5% (inactive).

Regarding `C[C@@H]1CCCCO[C@H](CN(C)S(=O)(=O)c2cccs2)[C@H](C)CN([C@H](C)CO)C(=O)c2cc(NC(=O)c3ccccc3)ccc2O1`, the inhibition was 21.5% (inactive).

Consider `C[C@@H]1CN([C@@H](C)CO)C(=O)c2cc(NC(=O)Cn3cnnn3)ccc2O[C@H]1CN(C)Cc1ccc(C(F)(F)F)cc1`, for which the inhibition is 12.3% (inactive).

Regarding `COc1ccc(NC(=O)Nc2ccc3c(c2)C(=O)N([C@H](C)CO)C[C@H](C)[C@H](CN(C)Cc2ccncc2)OCCCC[C@H](C)O3)cc1`, the inhibition was 58.1% (active).

As for `COC(=O)C[C@H]1CC[C@H](NC(=O)c2ccccc2)[C@@H](CO)O1`, the inhibition was -4.18% (inactive).
